From PubChem
KCNQ2 pot – potentiators of rat KCNQ2 potassium channel. AID 2239. 310,000 tested, 0.54% active. B-score at 10 µM. O88943. CHO-K1 KCNQ2, FluxOR thallium flux fluorescence; active compounds read high;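 active means fluorescence ratio B-score at least 3 SD of library B-scores, with initial fluorescence B-score within 3 of them, cut at about 5.3 in these data; same plate scores as AID 2156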;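 further: B-score of peak minus minimum over baseline fluorescence ratio after K+ and Tl+ stimulus; positive B-score means potentiation of KCNQ2 with more thallium influx and brighter signal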
Target sequence (O88943 whole entry, looked up): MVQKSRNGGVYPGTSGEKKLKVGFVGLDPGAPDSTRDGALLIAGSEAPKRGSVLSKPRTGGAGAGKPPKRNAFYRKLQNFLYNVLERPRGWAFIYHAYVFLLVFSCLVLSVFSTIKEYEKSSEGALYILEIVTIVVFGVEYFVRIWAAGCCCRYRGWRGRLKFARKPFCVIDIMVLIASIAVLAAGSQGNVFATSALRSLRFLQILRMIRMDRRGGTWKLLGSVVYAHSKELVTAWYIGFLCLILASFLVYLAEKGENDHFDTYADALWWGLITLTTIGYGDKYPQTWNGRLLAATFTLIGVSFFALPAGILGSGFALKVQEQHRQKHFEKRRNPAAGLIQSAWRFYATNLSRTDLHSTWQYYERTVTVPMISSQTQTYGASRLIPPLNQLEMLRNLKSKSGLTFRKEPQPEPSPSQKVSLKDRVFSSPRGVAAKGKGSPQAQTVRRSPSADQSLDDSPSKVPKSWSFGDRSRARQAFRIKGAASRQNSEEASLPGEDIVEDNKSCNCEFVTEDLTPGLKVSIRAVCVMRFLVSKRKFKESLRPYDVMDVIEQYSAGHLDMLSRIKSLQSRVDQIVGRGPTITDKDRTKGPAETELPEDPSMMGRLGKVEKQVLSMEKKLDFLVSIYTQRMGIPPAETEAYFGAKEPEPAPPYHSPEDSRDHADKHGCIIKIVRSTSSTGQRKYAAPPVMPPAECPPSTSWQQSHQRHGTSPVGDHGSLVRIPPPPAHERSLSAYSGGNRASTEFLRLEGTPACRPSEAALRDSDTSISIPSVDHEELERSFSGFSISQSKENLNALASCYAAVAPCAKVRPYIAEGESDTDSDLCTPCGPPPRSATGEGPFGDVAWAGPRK
KCNQ2 block – inhibitors of rat KCNQ2 potassium channel. 310,000 tested, 1.1% active. AID 2156. CHO-K1 KCNQ2, FluxOR thallium flux, 20 min; active compounds read low. O88943. B-score at 10 µM;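 active means fluorescence ratio B-score at most minus 3 library SDs, with starting brightness B-score within 2 library SDs, cut at about -5.5 in these data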
Kir21 conf inh – confirmation of mouse Kir2.1 potassium channel inhibitors; Tl flux remaining, % of negative control (active compounds read low), % at 10 µM; Kir2.1-expressing cells, FluxOR thallium flux fluorescence; active compounds read low; shares compounds with KCNQ2 pot; 2,300 tested, 41% active;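 active means Primary-screen hit whose thallium flux fell at least 3 control SD below untreated wells in both duplicates, with normal baseline fluorescence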
HEK293 ctr – counter-screen for Kir2.1 inhibitors: effect in parental HEK293 cells; FluxOR signal as % of negative control (100 = no effect), % at 10 µM; FluxOR thallium flux fluorescence; 0% = unstimulated blank wells; AID 2105; shares compounds with KCNQ2 pot; 2,300 tested, 19% active;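 active means dye signal at least 3 control SD above or below untreated wells in both duplicates, raw fluorescence within 3, either direction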;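 further: percent is based on the flux ratio of peak minus minimum fluorescence over baseline F0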
CHO-K1 ctr – parental CHO-K1 activity in KCNQ2 potentiator counter-screen; AID 2282; activity increase over 3SD of controls, % at 10 µM; 1,200 tested, 43% active; parental CHO-K1 cells, FluxOR thallium flux fluorescence; zero = vehicle mean+3SD, 100% = vehicle-minus-blank window; shares compounds with KCNQ2 pot;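 active means signal rise of at least 3 SD above the untreated control mean, in both duplicate wells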;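 further: counter screen of KCNQ2 potentiator hits so any rise reflects channel-independent effects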
KCNQ1 sel pot – tests whether KCNQ2 potentiators also act on human KCNQ1 | 1,200 tested, 28% active | activation over 3SD threshold, % at 10 µM | CHO KCNQ1 stable, FluxOR thallium flux fluorescence; beyond 3SD, as % of vehicle-control signal | shares compounds with KCNQ2 pot | AID 2283;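 active means fluorescence ratio rise of at least 3 SD of vehicle wells above their mean, in both replicate wells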
KCNQ2 pot confirm – rat KCNQ2 channel potentiator confirmation. CHO-KCNQ2 cells, FluxOR thallium flux fluorescence. potentiation, less the hit threshold, % at 10 µM. shares compounds with KCNQ2 pot. 1,200 tested, 68% active;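 active means fluorescence ratio rising 3 SD or more over the vehicle control mean in both replicates, plus primary screen hit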;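 further: peak minus minimum thallium fluorescence divided by baseline after K/Tl stimulus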
Kir21 spec – tests whether KCNQ2 potentiators also affect mouse Kir2.1; shares compounds with KCNQ2 pot; HEK293 Kir2.1, FluxOR thallium flux fluorescence; activity over 3SD threshold, % at 10 µM; 1,200 tested, 2% active;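 active means fluorescence ratio rise of at least 3 SD above the vehicle-control mean, seen in both replicates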
KCNQ2 W236L pot – rat KCNQ2 W236L mutant potentiation by KCNQ2 potentiators; shares compounds with KCNQ2 pot; CHO KCNQ2-W236L, automated patch clamp current; current increase over 3SD of negative controls (%), active compounds read high, % at 25 µM; 940 tested, 10% active; AID 2558;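 active means current increase at least 3 SD of the untreated controls above them in both duplicate recordings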
Large screens that a line does not name were inactive (follow-up assays come after a bar, where shown). Only some compounds are listed: those with a hit (about 1.6% of all), similar ones and a draw of the others.

Cc1ccc(CNC(=O)c2ccc3c(=O)[nH]c4c(C(=O)NCC5CCCO5)sc(=S)n4c3c2)cc1 (configuration not stated)	none (no result: KCNQ2 pot)
Cc1ccc2c(c1)c1c(n2CC(O)CNC(CO)(CO)CO)CCCC1 (configuration not stated)	none
O=c1[nH]c(C(Cl)(Cl)Cl)nc2ccc3ccccc3c12	KCNQ2 pot 6.63 | Kir21 conf inh inactive | HEK293 ctr 174.5% | CHO-K1 ctr inactive | KCNQ1 sel pot 38.3 | KCNQ2 pot confirm 5.6 | Kir21 spec inactive | KCNQ2 W236L pot inactive
CN(c1ccccc1)S(=O)(=O)c1cccc(NC(=O)CSc2nncn2C)c1	none
COc1cccc(CNCCc2c[nH]c3ccccc23)c1OCc1ccc(F)cc1	KCNQ2 block -8 | Kir21 conf inh inactive | HEK293 ctr inactive
CSCCC(NS(=O)(=O)c1ccc(C)cc1)C(=O)N1CCN(C(c2ccccc2)c2ccccc2)CC1 (configuration not stated)	none (no result: KCNQ2 pot)
CC(CCc1ccccc1)NS(=O)(=O)c1ccc(Cl)c(C(=O)O)c1 (configuration not stated)	none (no result: KCNQ2 pot)
COc1ccc(S(=O)(=O)N2Cc3ccccc3CC2C(=O)Nc2ccc3c(c2)OCO3)cc1 (configuration not stated)	none (no result: KCNQ2 pot)
CSc1ncc(Cl)c(C(=O)Nc2nnc(SC)s2)n1	none
Cc1nc2ccccc2c(=O)n1/N=C/c1cccs1	none (no result: KCNQ2 pot)
CN(C(=O)COC(=O)c1ccc2ccccc2n1)C1CCS(=O)(=O)C1 (configuration not stated)	none
Cc1ccc(C)c(S(=O)(=O)N2CCN(C(=O)CSc3ccccc3)CC2)c1	none
COC(=O)c1cn(NC(=O)CCC2CCCC2)c(=O)c2ccccc12	KCNQ2 pot 28.1 | Kir21 conf inh inactive | HEK293 ctr inactive | CHO-K1 ctr 103.7 | KCNQ1 sel pot inactive | KCNQ2 pot confirm 121.6 | Kir21 spec inactive | KCNQ2 W236L pot inactive
Cc1ccccc1Cn1nc(C)c(NC(=O)c2ccccc2)c1C	none | Kir21 conf inh inactive | HEK293 ctr inactive
CCOC(=O)COc1nc2c(c(-c3ccco3)c1C#N)CCc1ccccc1-2	KCNQ2 pot 10 | Kir21 conf inh inactive | HEK293 ctr inactive | CHO-K1 ctr 48 | KCNQ1 sel pot 84 | KCNQ2 pot confirm inactive | Kir21 spec inactive | KCNQ2 W236L pot inactive
CN(CCOc1ccccc1)CC(=O)Nc1ccc([N+](=O)[O-])cc1Cl	none (no result: KCNQ2 pot)
Oc1ccccc1OCc1nc2ccccc2s1	none (no result: KCNQ2 pot)
Cc1ccc(Nc2nc(-c3ccc(C)cc3)c(CC(=O)O)s2)cc1	none
COC(=O)C1=C(C)N(Cc2ccccc2)C(=NCc2cc(OC)c(OC)c(OC)c2)N[C@H]1c1cccc(F)c1	none (no result: KCNQ2 pot)
CN1CCN(/N=C/c2ccc(-c3ccccc3)cc2)CC1	none (no result: KCNQ2 pot)
O=c1c2ccc(Cl)cc2nc(-c2cccc(C(F)(F)F)c2)n1O	KCNQ2 pot 18 | Kir21 conf inh inactive | HEK293 ctr 498% | CHO-K1 ctr inactive | KCNQ1 sel pot inactive | KCNQ2 pot confirm 66 | Kir21 spec 4.2 | KCNQ2 W236L pot inactive
CCCCCCCCCC[n+]1cccc2c3ccccc3ccc21	none (no result: KCNQ2 pot) | Kir21 conf inh 7.5% | HEK293 ctr inactive
CC(=O)Oc1c(-c2ccc(Br)o2)oc2ccccc2c1=O	KCNQ2 pot 16.2 | Kir21 conf inh inactive | HEK293 ctr 462.0% | CHO-K1 ctr 114.1 | KCNQ1 sel pot inactive | KCNQ2 pot confirm 62.3 | Kir21 spec inactive | KCNQ2 W236L pot inactive
O=C(NCc1cn2ccsc2n1)c1cccc(C(F)(F)F)c1	none (no result: KCNQ2 pot)
CCSc1nnc(NC(=O)CC(C)C)s1	none | Kir21 conf inh inactive | HEK293 ctr inactive
COC(=O)c1cn(NC(=O)CC2CCCCC2)c(=O)c2ccccc12	KCNQ2 pot 13.9 | Kir21 conf inh inactive | HEK293 ctr inactive | CHO-K1 ctr inactive | KCNQ1 sel pot inactive | KCNQ2 pot confirm 74.6 | Kir21 spec inactive | KCNQ2 W236L pot inactive
COc1ccccc1C(=O)NNC(=O)C(=O)NC1CCCCC1	KCNQ2 pot 8.53 | Kir21 conf inh inactive | HEK293 ctr 321.0% | CHO-K1 ctr inactive | KCNQ1 sel pot 33.3 | KCNQ2 pot confirm 41.8 | Kir21 spec inactive | KCNQ2 W236L pot inactive
CCOc1ccc(C(=O)NCCC2=CCCCC2)cc1OCC	none
O=C(Nc1ccc(S(=O)(=O)Nc2ncccn2)cc1)c1cccc(S(=O)(=O)N2CCOCC2)c1	none (no result: KCNQ2 pot)
COc1ccccc1C(=O)NCCCNC(=O)c1ccccn1	none (no result: KCNQ2 pot)
COc1ccc(CC(=O)NC2CCSc3ccccc32)c(OC)c1 (configuration not stated)	none (no result: KCNQ2 pot) | Kir21 conf inh 72% | HEK293 ctr inactive
CCc1nc(SCC(=O)N2CCC(C)CC2)c2c(=O)n(C)c(=O)n(C)c2n1	KCNQ2 pot 15.6 | Kir21 conf inh inactive | HEK293 ctr inactive | CHO-K1 ctr inactive | KCNQ1 sel pot inactive | KCNQ2 pot confirm 81.2 | Kir21 spec inactive | KCNQ2 W236L pot inactive
c1nc2nc3c(c(N4CCOCC4)n2n1)CCCC3	KCNQ2 pot 17 | Kir21 conf inh inactive | HEK293 ctr inactive
Cc1ccc(C)c(NC(=O)C2CC3CCC2C3)c1 (configuration not stated)	KCNQ2 pot 21.4 | Kir21 conf inh inactive | HEK293 ctr inactive | CHO-K1 ctr inactive | KCNQ1 sel pot 1.6 | KCNQ2 pot confirm 57.2 | Kir21 spec inactive | KCNQ2 W236L pot inactive
CCOC(=O)CSc1[nH]c2cc(OC)ccc2c1[N+](=O)[O-]	none
CC(=C\C(=O)O)/C(=C\c1cccc2ccccc12)C(=O)O	none
CC(=O)Nc1ccc(C(=O)NCC2(N3CCCCC3)CCCCC2)cc1	none
CC(CC(=O)Nc1ccc2c(c1)OCCO2)c1ccccc1 (configuration not stated)	none
Cc1ccc(CN(c2ccc(C(=O)NCC3CCCO3)cc2)S(C)(=O)=O)cc1 (configuration not stated)	none (no result: KCNQ2 pot)
CC(C)(C)c1ccc(OCC(=O)Nc2ccncc2)c(Br)c1	KCNQ2 pot 5.57 | Kir21 conf inh inactive | HEK293 ctr inactive | CHO-K1 ctr inactive | KCNQ1 sel pot inactive | KCNQ2 pot confirm inactive | Kir21 spec inactive | KCNQ2 W236L pot inactive
Oc1ccccc1Nc1nc(NCC2CCCO2)c2ccccc2n1 (configuration not stated)	none (no result: KCNQ2 pot) | Kir21 conf inh 46% | HEK293 ctr inactive
O=C(CN1C(=O)C2CC=CCC2C1=O)Nc1ccc(S(=O)(=O)N2CCOCC2)cc1 (configuration not stated)	none
